APOBEC3A inh – human APOBEC3A DNA deaminase inhibition; recombinant A3A, FAM/TAMRA ssDNA deamination fluorescence; inhibition, % at 20 µM; actives 0.41% (n = 330,000); AID 493011; P31941;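 active = at least 40% inhibition at 20 µM here, with at most 30% in a related deaminase screen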;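 note: plate controls were A3A with DMSO for no effect and wells lacking A3A enzyme for full effect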
Target sequence (P31941 whole entry, looked up): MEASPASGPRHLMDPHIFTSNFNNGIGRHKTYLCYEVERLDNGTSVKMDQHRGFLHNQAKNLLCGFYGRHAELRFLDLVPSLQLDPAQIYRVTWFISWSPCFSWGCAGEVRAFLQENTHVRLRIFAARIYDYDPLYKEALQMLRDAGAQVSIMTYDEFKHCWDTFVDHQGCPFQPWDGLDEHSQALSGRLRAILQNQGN
PfM18AAP inh – PfM18AAP enzyme inhibition; recombinant PfM18AAP, H-Glu-NHMec fluorogenic cleavage; inhibition, % at 7.35 µM; actives 1.2% (n = 290,000); AID 1822;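 active = inhibition above the campaign mean inhibition over all tested compounds plus 3 SD, cut at about 28% in these data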;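 note: 0% = plate median of test compound wells and 100% = 2 mM ZnCl2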
CR mimetic SO – yeast age-related superoxide inhibition as caloric restriction mimetic | S. cerevisiae aged cells, superoxide DHE fluorescence; stronger effect = lower value | superoxide response (% of plate mean), % at 10 µM | actives 0.18% (n = 330,000) | AID 2690;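 active = superoxide response under a set limit, about three screen SD below normal, cut at about 65% in these data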;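 note: yeast aged for seven days with compound at 30 °C before DHE staining; 100% = average MFI of all compound-treated wells on the plate with controls excluded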
ALR inh – blocks human ALR sulfhydryl oxidase activity | P55789 | purified ALR, DTT oxidation, H2O2 HRP-luminol luminescence | inhibition, % (test concentration not listed) | actives 3.8% (n = 290,000) | AID 485317;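 active = mean replicate inhibition above about 79%, with every replicate also reaching it, limit read from the data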
Target sequence (P55789 whole entry, looked up): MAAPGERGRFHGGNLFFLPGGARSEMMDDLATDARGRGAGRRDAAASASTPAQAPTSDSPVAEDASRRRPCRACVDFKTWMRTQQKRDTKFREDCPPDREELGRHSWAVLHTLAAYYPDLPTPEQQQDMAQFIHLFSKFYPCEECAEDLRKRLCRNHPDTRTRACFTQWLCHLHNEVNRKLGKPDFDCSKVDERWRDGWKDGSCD
A3G deaminase – inhibitors of human APOBEC3G DNA deaminase. Q9HC16. recombinant A3G, ssDNA deamination FAM/TAMRA fluorescence. inhibition, % at 20 µM. actives 0.28% (n = 330,000);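 active = inhibition of at least 40% at 20 µM, with no more than 30% in the related APOBEC3A deaminase screen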;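 note: plate controls were DMSO wells with A3G for no effect and wells lacking A3G enzyme for full effect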
NRP1-CendR mod – NRP-1/CendR interaction modulation | inhibition, % at 25 µM | FAM-RPARPAR peptide binding to NRP-1, fluorescence polarization | actives 0.85% (n = 360,000) | O14786;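 active = inhibition or corrected inhibition above about 18%, plus a signal ratio from 0.5 to 1.5, limit read from the data, passing the limit was not always enough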
* marks the source's active call; other numbers are inactive results; . = no result shown. The list is not random: actives were taken first. Their share in the collection is about 5.2%.

SMILES	APOBEC3A inh	PfM18AAP inh	CR mimetic SO	ALR inh	A3G deaminase	NRP1-CendR mod
Cn1c(=S)[nH]c2cccnc21	1	-6	102	97*	-4	-4
Cc1ccccc1C(=O)N1CCC(C(=O)Nc2sccc2C(N)=O)CC1	-2	.	100	12	-6	-6
CCN(CCn1cccn1)C(=O)c1ccc(OC2CCN(C(=O)COC)CC2)cc1	-1	4	100	-13	-9	8
COc1ccc(C(c2sc3ncnn3c2O)N2CC(C)OC(C)C2)cc1OC (stereo not given)	1	3	88	.	4	-11
Cc1ccc(CCNc2ccc3ccccc3c2)cn1	-12	-1	103	99*	11	3
CCCOc1ccc(C(=O)NC(=S)NNC(=O)c2c(-c3ccccc3)noc2C)cc1	-2	-5	111	100*	5	-11
Nc1nc(SCC(=O)NCCO)nc2sc3c(c12)CCCC3	-5	-3	108	3	-9	-8
COc1ccc2c(c1)c(=O)oc1cc(OCC(=O)N3CCCC(C)C3)ccc12 (stereo not given)	8	2	103	-1	-5	1
C=CCn1c(CCSCc2ccccc2)n[nH]c1=S	18	21	97	94*	32	3
CCCC(=O)C1=C(c2ccccc2)C(C#N)(C#N)C(C#N)=C1N	0	8	88	99*	-6	-3
CC(C)(C)c1ccc(C(=O)NN2C(=O)CSC2=S)cc1	0	21	97	42	-7	-6
CCOC(=O)N1CCN(C(=O)c2ccc3c(c2)N(Cc2ccccc2)CCS3)CC1	-4	2	107	98*	-9	-11
Oc1c(Cl)cc(Cl)cc1/C=N/Nc1ncc(Br)cn1	-1	1	119	-2	-5	38*
Cc1ccc(C(=O)/C=C/C(=O)O)cc1	-1	-24	76	98*	3	-8
Cc1[nH]nc2c1-c1nc3ccccc3nc1C(C)(C)C2	1	-13	101	99*	3	16
CCOC(=O)N1CCN(C(=O)c2ccc3c(SCC(=O)O)c4c(nc3c2)CCC4)CC1	2	2	123	80*	-2	-5
CCN1C(=O)c2cccc3c(S(=O)(=O)Nc4ccc(O)c(C(=O)O)c4)ccc1c23	1	9	120	98*	-3	-5
CCOC(=O)c1c(C)[nH]c(C(=O)N2CCN(CC)CC2)c1C	2	-13	118	-2	-4	-8
CCc1ccc(NC(=O)N(CCN2CCOCC2)Cc2ccc3c(c2)CCCN3CC)cc1	-1	9	115	99*	-5	20
O=C(Nc1ccc(F)cc1)c1ccc(C(=O)N2CCOCC2)cc1	-3	.	.	99*	-4	5
CN1CCN(C(=O)C2CCCN(S(=O)(=O)c3ccccc3)C2)CC1 (stereo not given)	-4	6	92	4	-2	0
S=c1nc(-c2ccc(Cl)cc2)[nH][nH]1	-8	5	92	.	10	-7
Cc1nc(N)nc(C)c1Cc1ccccc1	4	1	99	2	4	7
CC(C)NC(=O)c1nn2c(C(F)(F)F)cc(-c3ccco3)nc2c1Cl	-2	0	105	86*	-8	-63
CC(C)(C)OC(=O)NCCCC[C@H](NC(=O)[C@H](Cc1c[nH]c2ccccc12)NC(=O)OCc1ccccc1)C(=O)O	-6	-5	116	1	-8	-5
SMILES	APOBEC3A inh	PfM18AAP inh	CR mimetic SO	ALR inh	A3G deaminase	NRP1-CendR mod
COc1ccc(/C=N/NC(=O)c2cc[n+]([O-])cc2)cc1O	0	3	91	99*	-1	-6
COc1ccc(OC)c(NC(=O)c2sc3nc(Cc4ccccc4)cc(C(F)(F)F)c3c2N)c1	-4	-10	109	-5	-4	24*
O=C1C(=O)N(c2nccs2)C(c2ccccc2F)/C1=C(\O)c1ccc2c(c1)OCCO2 (stereo not given)	-4	3	78	98*	-6	-7
CC(Oc1ccc2ccccc2c1)C(=O)N/N=C/c1cccnc1 (stereo not given)	7	-1	97	-9	-4	11
CCc1ccc2[nH]c3nc(N/N=C/c4ccc(O)cc4O)nnc3c2c1	-2	26	94	.	-6	-7
CCCC1C(C(=O)OCC)=C(C)NC(C)=C1C(=O)OCC	2	6	92	99*	-4	2
Cc1ccccc1NC(=O)Cc1nc(COC(=O)Cc2cccc(C(F)(F)F)c2)cs1	.	.	.	.	.	-11
C/C(=N\Nc1ccc(Cl)c(C(=O)O)c1)c1cc2ccccc2o1	6	11	100	99*	-3	1
CCN(C(=O)COC(=O)CCS(=O)(=O)c1ccccc1)c1c(N)n(Cc2ccccc2)c(=O)[nH]c1=O	.	.	.	.	.	10
COc1ccccc1N1CCN(S(=O)(=O)c2cnc[nH]2)CC1	-6	3	86	98*	-10	-4
O=C(COC(=O)COc1cccc(C(F)(F)F)c1)NC1CCCC1	-2	.	107	-1	-6	6
Cc1cccc(NC(=S)Nc2ccc(N3CCOCC3)cc2)c1C	-1	3	106	99*	-1	3
O=C(CSc1n[nH]c(=O)n1Cc1ccccc1)Nc1ccc(N2CCOCC2)cc1	-3	.	.	.	-7	0
Cc1ccc(-c2nc3ncccn3c2NC2CCCCC2)o1	-3	-5	108	99*	-6	-2
O=C(CSc1ncnc2ccccc12)c1ccco1	1	7	91	99*	-4	-5
CS(=O)(=O)N(CC(=O)N1CCCC1)c1cc(C(F)(F)F)ccc1Cl	-2	2	94	-4	-7	0
CCOc1ccc(C(=O)CSCCC(=O)O)cc1	0	3	89	98*	-2	-2
COC(=O)[C@@]1(Cc2ccccc2)[C@H]2C(=O)N(C)C(=O)[C@H]2[C@H]2CN=C(SCC(=O)c3ccccc3)N21	-2	.	94	.	-2	13
COc1ccccc1CNCC(=O)Nc1ccc(N2CCOCC2)cc1	-1	-7	106	99*	-1	7
COc1cc(Cn2cnnn2)ccc1O	-2	9	96	81*	-4	10
CN(Cc1ccccc1)c1nc(N)c([N+](=O)[O-])c(NCc2ccccc2)n1	0	3	107	-15	-7	22*
Cc1ccc2c3c([nH]c2c1)C(=O)CC(C)(C)S3	-4	2	99	98*	-7	-7
COc1ccccc1NCCC(=O)OCC(=O)NC1CCCCC1	-2	23	103	99*	-8	6
Cc1occc1C(=O)NCc1ccc(C(=O)O)o1	10	-17	93	20	1	-6
COc1ccc(N2CCN(C(=O)CN(Cc3ccccc3)S(C)(=O)=O)CC2)cc1	-4	0	87	86*	-5	-7
Cc1cc(S(=O)(=O)NCc2ccccc2)ccc1OCC(=O)NCc1cccnc1	-5	-2	93	0	-12	5

Assay outcomes (PubChem BioAssay)
